Results reported in PubChem BioAssay (NCATS).
Several values for one entry are separate records, joined by “and”; a condition that tells them apart may be missing. Identical values can stand only once. Records with an inconclusive call do not appear. A structure can be active in one record and inactive in another. A number with no mark means an inactive call. Activity calls are given as the source filed them. Calls come from the whole dose curve; as a rule, active = well fitted inhibition curve with a large enough effect; inconclusive = small, poorly fitted or top-dose-only effect; inactive = flat fitted curve, though single readings scatter.

What follows are compounds tested on HEK293 (assay: Cytotoxic Profiling of Annotated Libraries Using Quantitative High-Throughput Screening (AID 1296008; note: nearly all actives have a fitted effect of over 60% in size)). Conditions: Five cell lines viability, CellTiter-Glo ATP luminescence, 48-72 h; max response: stronger effect = lower value.
Method in brief: (§1)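 Cells exposed to compounds for 48 or 72 hr at 37 degrees Celsius. Viability read as ATP-coupled luminescence with CellTiter-Glo after 10 min at room temperature.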
% is set by controls: 0 for no effect and ±100 for the full control effect; potency is the fitted concentration of half-maximal effect.

Compound	Potency
CNc1nc(-c2ccc3c(N)n[nH]c3c2)cc(N2C[C@@H](C(=O)NC3CCCCC3)CC[C@@H]2C)n1	7.43 µM (active)
CC(C)C[C@@H](C(=O)N[C@H](C(=O)OC1CCCC1)c1ccccc1)[C@H](O)C(=O)NO	18.7 µM (active)
CCN(CC)CCCCNc1nc2cc(Cl)c(Cl)cc2nc1-c1ccc(-c2cccs2)s1	29.6 µM (active)
NS(=O)(=O)c1ccc(Nc2nc(OCC3CCCCC3)c3[nH]cnc3n2)cc1	18.4 µM (active)
C[C@H]1[C@H](O)O[C@@H]2O[C@@]3(C)CC[C@@H]4[C@H](C)CC[C@@H]1[C@@]24OO3	3.32 µM (active)
CN(C)N=Nc1nc[nH]c1C(N)=O	3.72 µM (active)
O=C(Nc1ncc(SCCN2CCCC2)s1)[C@]1(c2ccc(S(=O)(=O)C3CC3)cc2)C[C@@H]1C1CCCCC1	16.6 µM (active)
O=C(O)Cc1cccc(OCCCN(Cc2cccc(C(F)(F)F)c2Cl)CC(c2ccccc2)c2ccccc2)c1	16.6 µM (active)
Cc1ccc(NC(=O)Nc2cc(C(F)(F)F)ccc2F)cc1Nc1ccc2c(c1)NC(=O)C2=Cc1ccc[nH]1	11.8 µM (active)
CN[C@@H]1CN(c2ccc3c(=O)c(C(=O)O)cn(-c4nccs4)c3n2)C[C@@H]1OC	1.29 µM (active)

Each compound was assayed on HaCat in the same assay as above. Conditions: Five cell lines viability, CellTiter-Glo ATP luminescence, 48-72 h; max response: stronger effect = lower value.
Method in brief: as §1

Compound	Potency	max response	outcome
O=c1[nH]nc(OCCCc2ccc(Cl)cc2)c(NCc2cccnc2)c1Br	20.9 µM (active)		
Cc1cccc(-c2[nH]c(C(C)(C)C)nc2-c2ccc3c(c2)OCO3)n1		-21.5%	
COc1ccc2c(c1)c(C1=C(c3c[nH]c4ccccc34)C(=O)NC1=O)cn2CCCN(C)C			inactive
CC(C)(C)c1nc(-c2cccc(NS(=O)(=O)c3c(F)cccc3F)c2F)c(-c2ccnc(N)n2)s1		-2.38%	
Oc1cc(O)cc(C=Cc2ccc(O)c(O)c2)c1		-2.98%	
NC[C@H]1O[C@H](O[C@@H]2[C@@H](O)[C@@H](O[C@H]3O[C@H](CO)[C@@H](O)[C@H](N)[C@@H]3O)[C@H](N)C[C@@H]2N)[C@H](O)[C@@H](O)[C@H]1O		-1.4%	
COc1cc2c(cc1OC)CC(=O)N(CCCN(C)C[C@H]1Cc3cc(OC)c(OC)cc31)CC2		-15.9%	
O=C(Nc1cccc(Cl)c1)Nc1ncc(CCNc2ncnc3ccsc23)s1	2.09 µM (active)		
CC(C)c1onc(-c2c(Cl)cccc2Cl)c1COc1ccc(C=Cc2cccc(C(=O)O)c2)c(Cl)c1		-7.35%	
CN1CCN(c2cccc(Nc3nc4c(-c5ccc(S(C)(=O)=O)cc5)cccn4n3)c2)CC1	14.8 µM (active) and 5.17 µM (active)		
CC1=C[C@@H]2[C@@H]([C@@H](O)C[C@@]3(C)[C@H]2C[C@@H](C)[C@]3(O)C(=O)CO)[C@@]2(C)Cc3cnn(-c4ccccc4)c3C=C12	20.6 µM (active)		
COc1nccc(-c2c(-c3ccc(F)cc3)ncn2C2CCC(O)CC2)n1 (stereo not drawn)		-10.4%	inactive
CCCCC[C@H](O)C=C[C@H]1[C@H](O)CC(=O)[C@H]1CCCCCCC(=O)O		-1.7%	
CN1CC(=O)N2C(Cc3c([nH]c4ccccc34)[C@H]2c2ccc3c(c2)OCO3)C1=O (stereo partly drawn)		4.52%	
CN1C(=O)C(Cc2c[nH]c3ccccc23)NC1=S (stereo not drawn)			inactive
CNC(=O)c1ccc2c(C(=Nc3cccc(CN(C)C)c3)c3ccccc3)c(O)[nH]c2c1		0.629%	inactive
CC(C)C[C@H](NC(=O)c1cc2ccccc2s1)C(=O)N1CCN(C(=O)[C@H](CO)NS(=O)(=O)c2ccc(Cl)cc2Cl)CC1		-15.5%	
CNc1nc(-c2ccc3c(N)n[nH]c3c2)cc(N2C[C@@H](C(=O)NC3CCCCC3)CC[C@@H]2C)n1		-5.08%	
Cc1nc2c([nH]1)CCN(C(=O)c1ccc(NC(=O)c3ccccc3-c3ccccc3)cc1)c1ccccc1-2		-0.498%	inactive
O=C1NC(=O)C(c2cnc3ccccn23)=C1c1cn2c3c(cccc13)CN(C(=O)N1CCOCC1)CC2		-40.4%	
NS(=O)(=O)c1ccc(Nc2nc(OCC3CCCCC3)c3[nH]cnc3n2)cc1		-17.9%	
C[C@H]1[C@H](O)O[C@@H]2O[C@@]3(C)CC[C@@H]4[C@H](C)CC[C@@H]1[C@@]24OO3		-7.84%	
CN[C@@H](C)[C@H]1[C@H](O)C[C@@]2(C)[C@@H]3CC[C@H]4C(C)(C)[C@@H](NC)CC[C@@]45C[C@@]35CC[C@]12C		-3.67%	inactive
CN(C)N=Nc1nc[nH]c1C(N)=O	18.7 µM (active)		
CCN1CCN(c2ccc(Nc3cc(N(C)C(=O)Nc4c(Cl)c(OC)cc(OC)c4Cl)ncn3)cc2)CC1	8.2 µM (active)	4.46%	
CN[C@@H]1CN(c2ccc3c(=O)c(C(=O)O)cn(-c4nccs4)c3n2)C[C@@H]1OC	6.45 µM (active)		
COc1ccc(Cn2ccc3ccc(C(=O)NO)cc32)cc1		-11.8%	inactive
